# PLC-gamma1 inh = PLC-gamma1 (human) inhibition, primary screen; P19174; actives 0.84% (n = 370,000); AID 720700; purified PLC-gamma1, fluorogenic substrate, fluorescence; inhibition, % at 12.2 µM
# PLCb3 inh = inhibitors of human phospholipase C beta3 | Q01970 | Purified PLC-beta3, fluorogenic substrate, fluorescence | inhibition, % at 12.2 µM | actives 0.18% (n = 370,000); in the data active = inhibition above about 11%;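 also: 0% = median of compound wells on plate and 100% = full blocker control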
# CR mimetic SO = yeast age-related superoxide inhibition as caloric restriction mimetic. AID 2690. superoxide response (% of plate mean), % at 10 µM. S. cerevisiae aged cells, superoxide DHE fluorescence; active compounds read low. actives 0.18% (n = 330,000);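 active = superoxide response under a set limit, about three screen SD below normal, cut at about 65% in these data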;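 also: yeast aged for seven days with compound at 30 °C before DHE staining; 100% = average MFI of all compound-treated wells on the plate with controls excluded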
# HIF activator = HIF pathway transcriptional activation; U2OS HRE-luciferase reporter, luminescence; normalized: DMSO 0%, desferrioxamine 100%; activation, % at 7.5 µM (by protocol); actives 0.32% (n = 300,000); AID 1910;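 active = mean activation of at least 10% of the iron chelator positive control signal, with at least half of replicates also reaching 10%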
# sPLA2-III inh = Blocks human group III sPLA2 activity. QFRET BODIPY PC-A2 liposome hydrolysis, fluorescence. inhibition, % at 12.2 µM. actives 0.56% (n = 370,000). AID 743126;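 active = inhibition above mean plus 3 SD of compounds lying within the high and low control bounds, cut at about 19% in these data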;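 also: 0% = median of test compound wells and 100% = no enzyme DMSO wells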
# AHR activator = activates the human aryl hydrocarbon receptor | P35869 | AHR-responsive luciferase reporter cells, luminescence | activation, % at 5 µM | actives 2.5% (n = 320,000) | AID 2796; in the data active = activation above about 47%;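 also: 0% = vehicle wells and 100% = reference agonist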
# PLCgamma1 ctr = counter-screen for PLC-beta3 inhibitors: inhibitors of human PLC-gamma1. shares compounds with PLC-gamma1 inh. purified PLC-gamma1, fluorogenic substrate, fluorescence. inhibition, % at 12.3 µM. actives 3.1% (n = 3,300). AID 743258
# PLCbeta3 conf = confirmation of human PLC-beta3 inhibitors. shares compounds with PLC-gamma1 inh. purified PLC-beta3, fluorogenic substrate fluorescence. inhibition, % at 12.3 µM. actives 1% (n = 3,300); in the data active = inhibition above about 11%
# Numbers without * were called inactive; i = inactive; x = no result shown. An excerpt weighted towards active compounds, which were near 3.9% of everything screened. Rule as the data show it, unless noted: active = inhibition above about 9.5%; inactive = the rest.
SMILES,PLC-gamma1 inh,PLCb3 inh,CR mimetic SO,HIF activator,sPLA2-III inh,AHR activator,PLCgamma1 ctr,PLCbeta3 conf
Cc1ccc(/C(N)=N/OC(=O)c2ccc(F)cc2)cc1,-2.1,3.6,102.6,4.7,-0.6,4.1,x,x
CCN(CC)C(=O)C1=C(C)N(CCCN2CCCC2=O)C(=O)C(CC(=O)NCCCCc2ccccc2)C1 (stereo not given),9.8*,9.0,x,x,1.1,x,-9.4,-3.6
CCC(CCNC(=O)c1ccccc1)(CCNC(=O)c1ccccc1)[N+](=O)[O-],0.8,3.0,x,x,1.1,x,x,x
Nn1c(SCC(=O)Nc2cc(C(F)(F)F)ccc2Cl)nnc1-c1n[nH]c2c1CCC2,-1.6,0.8,x,x,-5.0,x,x,x
Cc1nn(C)cc1S(=O)(=O)N1CCCCC1C (stereo not given),0.9,-6.4,96.9,-0.1,5.4,4.2,x,x
c1ccc([C@H]2CNCCN2CCc2cccc3ccccc23)cc1,12.4*,5.4,106.6,x,-1.0,11.3,-4.7,-3.4
O=c1oc2ccccc2cc1-c1cn2cccnc2n1,i,i,87.7,-0.2,5.1,15.8,x,x
CCOc1ccc(OCc2ccc(C(=O)NCc3cccnc3)o2)cc1,1.0,1.9,94.9,0.0,-2.9,18.1,x,x
CCCc1c(C(=O)Nc2cc(C(C)(C)C)on2)cnn1-c1ccccc1,4.2,3.2,86.8,0.1,0.4,-2.6,x,x
CC(=O)Nc1ccc(CN(C)c2c(C)nc3ccc(C(=O)N4CCN(C(=O)c5ccco5)CC4)cn23)cc1,-0.9,3.4,x,x,1.5,x,x,x
Cc1ccccc1NC(=O)c1cccc(C(=O)Nc2ccccc2C)c1,12.2*,3.3,87.7,-0.3,3.4,-3.6,-0.6,1.9
COc1ccc(S(=O)(=O)Cc2ccc(C(=O)NC3CCCCCC3)o2)cc1,-1.0,-5.6,105.2,-0.5,-1.1,2.0,x,x
CCc1nn(CC(=O)N2CC(C)CC(C)C2)c(=O)c2cccn12 (stereo not given),-0.4,-3.0,94.7,-0.3,2.3,-0.1,x,x
Cc1cccnc1NC(=O)c1ccc(S(=O)(=O)N2CCCCC2)cc1,10.8*,3.1,92.3,0.0,3.6,-0.2,-3.4,5.9
CCn1c(SCC(=O)Nc2ccccc2OC)nc2ccccc2c1=O,11.1*,4.5,115.4,-0.3,2.8,-0.2,-8.5,-5.1
COc1ccc(CCNC(=O)Nc2nc(C(N)Cc3ccccc3)cs2)cc1OC (stereo not given),9.6*,6.7,x,x,-7.6,x,-4.2,0.9
COC(=O)[C@@]12C[C@@H](CC(=O)NCc3ccc(OC)c(OC)c3)C(=O)N(Cc3ccc4c(c3)OCO4)C1=CCC(C)(C)C2,3.2,4.5,x,x,-6.0,x,x,x
O=C(CN(Cc1ccccc1)S(=O)(=O)c1ccc(S(=O)(=O)N2CCOCC2)cc1)Nc1ccccc1,-1.2,-0.5,73.0,0.5,9.7,0.8,x,x
CC1(C)Cc2ccccc2C(/C(=N/O)C(N)=O)=N1,11.4*,5.2,86.0,-0.8,-5.6,0.8,2.1,1.4
Fc1cc(F)cc(NC(=S)NN2CCOCC2)c1,11.1*,7.6,101.9,0.3,11.0,-0.2,-0.3,0.0
Nc1c(C(=O)N2CCCCC2)sc2nc3c(cc12)CCCC3,-216.9,-338.8,103.5,3.4,8.8,-11.7,x,x
CCN(CC)C(=O)C[n+]1cccc(C(N)=O)c1,9.6*,10.4,92.4,-0.3,0.8,-2.8,-3.1,-0.9
CCOc1cccc(-c2nc(C(N)=O)c3[nH]c(=O)n(-c4cccc(Cl)c4)c3n2)c1O,0.3,2.1,104.8,-0.1,-7.9,28.8,x,x
NC1=NC2(CCN(Cc3ccccc3)CC2)n2c(nc3ccccc32)N1,11.6*,3.8,99.7,-0.1,2.2,1.6,-1.8,-4.6
CN(C)c1ncnc2[nH]ncc12,13.1*,6.2,x,x,2.6,x,-2.3,0.8
SMILES,PLC-gamma1 inh,PLCb3 inh,CR mimetic SO,HIF activator,sPLA2-III inh,AHR activator,PLCgamma1 ctr,PLCbeta3 conf
CSCCC(NS(=O)(=O)c1ccc(Cl)cc1)C(=O)OCC(=O)c1ccc(F)cc1 (stereo not given),4.9,11.6*,98.5,0.4,-51.3,0.0,-2.0,-1.5
CCOC(=O)N1CCN(C(=O)C[C@@H]2C[C@@]3(C(=O)OCC)CCCC=C3N(CCc3ccc(OC)c(OC)c3)C2=O)CC1,-2.2,2.3,x,x,-7.8,x,x,x
CN[C@H]1C[C@H]2c3[nH]c4c(-c5ccc6c(c5)OCO6)cccc4c3CCN2C[C@H]1[C@H](C)O,-6.9,-7.8,x,x,0.4,x,x,x
CCCCCCSC1=C(C#N)C(=O)NC2(CCCCC2)S1,13.8*,7.8,101.1,0.0,-94.0,8.1,1.3,0.4
CN(c1ccccc1C(=O)Nc1cccc([N+](=O)[O-])c1)S(C)(=O)=O,9.9*,1.7,105.7,-0.5,6.9,-1.4,-6.0,-1.2
COc1cc(Cl)cc(C(c2c(C(=O)O)[nH]c3ccccc23)c2c(C(=O)O)[nH]c3ccccc23)c1O,10.7*,-9.1,77.0,-1.4,-137.6,32.1,8.2,-12.8
NC(=O)NC(=O)CN1C(=O)NC(c2ccccc2)(c2ccccc2)C1=O,10.8*,2.8,97.9,2.5,9.4,-1.5,-3.4,-3.9
O=C(CSc1ccccn1)NCc1ccc2c(c1)OCO2,1.7,-4.3,115.6,1.4,10.3,29.4,x,x
NC(=O)C1CCN(c2nc(-c3ccc4c(c3)OCCCO4)cs2)CC1,1.1,1.8,x,x,1.1,x,x,x
Oc1ccc(C[C@H]2CNCCN2CCC23CC4CC(CC(C4)C2)C3)cc1,9.8*,11.1*,90.4,-0.5,1.2,-0.5,-5.8,-1.5
CC(=O)NC(CC(=O)N(C)C1CCCCC1)c1ccccc1 (stereo not given),-2.1,-2.5,98.1,1.2,-0.3,-0.4,x,x
COc1ccc([N+](=O)[O-])cc1NC(=O)c1cn(-c2ccc(C)c(C)c2)c(=O)c2ccccc12,11.3*,6.0,111.7,-0.6,8.9,0.5,-4.3,-2.4
OCC1(Cc2cccc(Cl)c2)CCCN(Cc2sc(N3CCCC3)nc2Cl)C1 (stereo not given),12.8*,-1.8,90.7,x,-2.8,3.4,0.1,-27.5
CC1CCCC(C)N1C(=O)COC(=O)COc1ccc(C#N)cc1 (stereo not given),11.2*,-3.7,106.2,x,-4.6,-1.1,-1.6,1.8
N#Cc1ccc(N=c2ssnc2Cl)cc1,0.7,0.7,109.6,0.6,11.6,4.9,x,x
C#CCCC(=O)Nc1sc2c(c1-c1nc3ccccc3s1)CCN(C(C)C)C2,i,i,x,x,-132.1,x,x,x

# Screens: PubChem, several laboratories
